# Measurements taken from PubChem BioAssay AID1347156 (National Center for Advancing Translational Sciences (NCATS), 2019).
# Records with an inconclusive call do not appear. Calls of active or inactive are those of the source. Calls follow the shape of the dose curve; as a rule, active = well fitted cell-killing curve with a large enough effect; inconclusive = small, poorly fitted or top-dose-only effect; inactive = flat fitted curve, though single readings scatter.
# Assay: DAPI mCherry counterscreen qHTS for Zika virus inhibitors; also: nearly all actives have a fitted effect of over 55% in size
# Conditions: Vero cells, DAPI nuclear count cytotoxicity, imaging 48-72 h, infected with Zika reporter virus, MOI 1; series mostly up to 32.6 µM
# How it was run: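 Vero cells (5,000/well), plated overnight, given compounds then recombinant ZIKV-mCherry at MOI 1 for 48-72 hrs at 37 degrees C; PFA-fixed, Hoechst-stained and imaged; nuclei counted and mCherry-positive cells scored as percent infection.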
# Potency is read from the fitted curve at half-maximal effect.
row,Compound,Potency
1,CCCCCc1ccc(/C=C/C(=O)Nc2cc(Cl)ccc2C(=O)O)cc1,35.5 µM (active)
2,Nc1ncnc2c([C@@H]3N[C@H](CO)[C@@H](O)[C@H]3O)c[nH]c12,inactive
3,CCOC(=O)c1ccc(N2C(=O)c3n[nH]c(-c4cccs4)c3C2c2ccc(C(C)(C)C)cc2)cc1 (stereo not drawn),10 µM (active)
4,O=C(O)c1ccccc1-c1c2cc(I)c(=O)c(I)c-2oc2c(I)c(O)c(I)cc12,inactive
5,COc1ccc(S(=O)(=O)Nc2cc(-c3c(O)ccc4ccccc34)c(O)c3ccccc23)cc1,10 µM (active)
6,CC1(C)CCC(CN2CCN(c3ccc(C(=O)NS(=O)(=O)c4ccc(NCC5CCOCC5)c([N+](=O)[O-])c4)c(Oc4cnc5[nH]ccc5c4)c3)CC2)=C(c2ccc(Cl)cc2)C1,5.62 µM (active)
7,CN(C)CC[C@H](CSc1ccccc1)Nc1ccc(S(=O)(=O)NC(=O)c2ccc(N3CCN(Cc4ccccc4-c4ccc(Cl)cc4)CC3)cc2)cc1[N+](=O)[O-],5.01 µM (active)
8,O=C(Nc1cccc(C(=O)Nc2ccc(S(=O)(=O)O)c3cc(S(=O)(=O)O)cc(S(=O)(=O)O)c23)c1)Nc1cccc(C(=O)Nc2ccc(S(=O)(=O)O)c3cc(S(=O)(=O)O)cc(S(=O)(=O)O)c23)c1,inactive
9,O=C(O)c1cccc(-c2ccc(-c3cn(C(=O)N4CCCCC4Cc4ccccc4)nn3)cc2)c1 (stereo not drawn),35.5 µM (active)
10,Cc1cc(C)c2c(c1)C(N(Cc1cc(C(F)(F)F)cc(C(F)(F)F)c1)c1nnn(C)n1)CCCN2CC1CCC(C(=O)O)CC1 (stereo not drawn),35.5 µM (active)
11,CC(C)C[C@H](C(=O)O)c1cc(-c2ccc(C(F)(F)F)cc2)cc(-c2ccc(C(F)(F)F)cc2)c1,11.2 µM (active)
12,N#CC1C(=O)Nc2scc(-c3ccc(-c4ccccc4O)cc3)c2C1=O (stereo not drawn),8.91 µM (active)
13,O=C(Nc1ccc(S(=O)(=O)Nc2nccs2)cc1)C(c1ccccc1)c1ccccc1,inactive
14,Cc1cc(C)cc(C(=O)N(C)[C@H](Cc2ccc(-c3ccccc3)cc2)C(=O)N[C@@H](Cc2c[nH]c3ccccc23)C(=O)O)c1,8.91 µM (active)
15,Cc1c(NS(=O)(=O)c2ccccc2)cc(C(C)C)c(O)c1S(=O)(=O)c1ccc(Cl)cc1,28.2 µM (active)
16,C/C=C/C=C/C=C/C(=O)O[C@@H]1[C@@H](OC)C2=C(C(=O)N(C(CCC(=O)O)C(=O)O)C2)[C@@]2(C)CCCC(C)(C)[C@H]12 (stereo partly drawn),inactive
17,COc1ccc(NS(=O)(=O)c2ccc3c(c2)[C@H]2C=CC[C@H]2[C@@H](c2ccc(C(=O)O)cc2)N3)cc1,inactive

row,Compound,Potency
1,O=C(Nc1cccc(C(=O)OCc2cc(=O)n3nc(C4CC4)sc3n2)c1)c1ccc(F)cc1,inactive
2,CC(=O)Nc1ccc(S(=O)(=O)O)c2cc(S(=O)(=O)O)c(N=Nc3ccc(N=Nc4ccc(S(=O)(=O)O)cc4)c4ccc(S(=O)(=O)O)cc34)c(O)c12,inactive
3,CC(C)(C)c1ccc(S(=O)(=O)Nc2ccc(O)c(Sc3nc4ccccc4s3)c2)cc1,14.1 µM (active)
4,O=C(O)c1cc(O)c2cccc(O)c2c1O[C@@H]1O[C@H](CO)[C@@H](O)[C@H](O)[C@H]1O,inactive
5,Cc1nn2c(=O)cc(COC(=O)c3ccc(NC(=O)c4ccc(C(C)(C)C)cc4)cc3)nc2s1,28.2 µM (active)
6,CCCCCCCOc1cc2c(cc1/C(C)=C/c1ccc(C(=O)O)cc1)C(C)(C)CCS2(=O)=O,15.8 µM (active)
7,Cc1cc(N2CCOCC2)cc2[nH]c(-c3c(NC[C@@H](O)c4cccc(Cl)c4)cc[nH]c3=O)nc12,12.6 µM (active)
8,Cc1cc(-c2ccc(N=Nc3c(S(=O)(=O)O)cc4cc(S(=O)(=O)O)cc(N)c4c3O)c(C)c2)ccc1N=Nc1c(S(=O)(=O)O)cc2cc(S(=O)(=O)O)cc(N)c2c1O,inactive
9,O=S(=O)(Nc1cc(Cl)c(Oc2cnc3ccccc3c2)c(Cl)c1)c1ccc(Cl)cc1Cl,12.6 µM (active)
10,CCC(=O)O[C@H]1[C@H](O[C@@H]2[C@@H](C)[C@H](O[C@H]3C[C@@](C)(OC)[C@@H](O)[C@H](C)O3)[C@@H](C)C(=O)O[C@H](CC)[C@@](C)(O)[C@H](O)[C@@H](C)C(=O)[C@H](C)C[C@@]2(C)O)O[C@H](C)C[C@@H]1N(C)C,35.5 µM (active)
11,NC(=O)c1ccc2nc(-c3ccc(Oc4ccc(Cl)cc4)cc3)[nH]c2c1,31.6 µM (active)
12,O=C(O)c1ccc(S(=O)(=O)N(Cc2ccc(OC(F)(F)F)cc2)c2ncc(C(F)(F)F)cc2Cl)cc1,25.1 µM (active)
13,O=C(NCc1ccc(Oc2ccccc2)cc1)c1nc(-c2cc(Br)c(O)c(Br)c2)no1,8.91 µM (active)
14,O=C(O)c1ccccc1Nc1cccc(OCc2ccc3ccccc3n2)c1,31.6 µM (active)
15,CCS(=O)(=O)c1cccc(C(=O)Nc2ccc(-c3nc4ccccc4s3)c(O)c2)c1,14.1 µM (active)
16,Nc1cc(N)c(N=Nc2ccc(S(=O)(=O)Nc3nccs3)cc2)cc1N=Nc1ccc(S(=O)(=O)Nc2nccs2)cc1,inactive
